Shown are actives, neighbours in structure and some others; about 4.7% of the full set was active somewhere.
rCAG RNA binder = binds r(CAG) RNA repeats; r(CAG) RNA repeat, TO-PRO-1 dye displacement fluorescence; inhibition, % at 3 µM; actives 1.3% (n = 370,000);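 active = inhibition above the plate cutoff, the mean of all test compounds on that plate plus 3 SD, cut at about 35% in these data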;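 note: higher means more dye released from RNA so lower well fluorescence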
DSG3 Ab inh = blocks pemphigus antibody binding to human desmoglein-3; P32926; AID 588358; actives 0.48% (n = 310,000); DSG3-coupled beads, scFv-anti-DSG3-GFP binding, flow cytometry; hits give low values; binding (percent of control), % at 10 µM;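 active = binding more than 3 SD below its plate's average and above zero; inconclusive = below that plate limit but binding exactly zero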;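 note: hits lower antibody fragment binding to DSG3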
ADAM17 inh = inhibitors of human ADAM17; P78536; recombinant ADAM17, EDANS/DABCYL FRET peptide cleavage; inhibition, % at 6.95 µM; actives 0.83% (n = 370,000);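 active = inhibition above the mean of compounds lying between control limits plus 3 SD, set per campaign, cut at about 8.5% in these data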
MPTP inh = blocks calcium-induced mitochondrial swelling; isolated mouse mitochondria, Ca2+ swelling absorbance, 30 min; inhibition, % at 10 µM; actives 1.4% (n = 360,000);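 active = inhibition of 50% or more, scaled per plate between neutral and stimulator controls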
ADAM10 inh = inhibits human ADAM10; O14672; actives 0.62% (n = 370,000); recombinant ADAM10, EDANS/DABCYL FRET peptide cleavage, 3 h; inhibition, % at 7 µM;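 active = inhibition above a per-campaign cutoff equal to the mean of compounds falling between control-based bounds plus 3 SD, cut at about 20% in these data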
KLK7 zymogen act = proKLK7 (human) activation, primary screen | purified proKLK7, EDANS-DABCYL substrate fluorescence; 100% is mature enzyme control, 0% vehicle | activation, % at 7 µM | actives 0.9% (n = 370,000) | AID 652039;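 active = activation above the mean of all tested compounds plus 3 SD, computed per campaign excluding outliers beyond control limits, cut at about 13% in these data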
Target sequence (P49862 whole entry, looked up): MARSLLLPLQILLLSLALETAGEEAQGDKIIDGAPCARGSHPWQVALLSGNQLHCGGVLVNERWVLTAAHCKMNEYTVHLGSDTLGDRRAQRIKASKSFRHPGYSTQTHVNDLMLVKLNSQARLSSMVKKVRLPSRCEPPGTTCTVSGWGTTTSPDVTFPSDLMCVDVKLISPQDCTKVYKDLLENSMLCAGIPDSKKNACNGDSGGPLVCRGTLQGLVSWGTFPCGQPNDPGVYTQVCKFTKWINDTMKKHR
ADAM10 counter = counter-screen for ADAM17 exosite inhibitors: inhibitors of human ADAM10; AID 743256; inhibition, % at 6.95 µM; actives 47% (n = 2,900); recombinant ADAM10, EDANS/DABCYL FRET peptide cleavage, 3 h; shares compounds with ADAM17 inh;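 active = mean inhibition over the triplicate runs exceeds the activity threshold set in the earlier primary screen, cut at about 20% in these data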
ADAM17 confirm = human ADAM17 inhibition, confirmation | shares compounds with ADAM17 inh | recombinant ADAM17, EDANS/DABCYL QFRET peptide cleavage | inhibition, % at 6.95 µM | actives 65% (n = 2,900) | AID 743257;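 active = mean inhibition across replicates above the hit cutoff set in the primary screen, cut at about 8.5% in these data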
A number is an active result; - = inactive; ? = inconclusive; . = not tested or not shown.

SMILES	rCAG RNA binder	DSG3 Ab inh	ADAM17 inh	MPTP inh	ADAM10 inh	KLK7 zymogen act	ADAM10 counter	ADAM17 confirm
Cc1ccc(S(=O)(=O)N(C)C)cc1NC(=O)COC(=O)CCC1CCCC1	-	-	-	-	-	-	.	.
COc1ccc(C2/C=C\CN(C(=O)Nc3ccccc3)CC(=O)N2Cc2ccc(F)cc2)cc1 (stereo not given)	-	-	-	-	-	-	.	.
COc1ccc(S(=O)(=O)Nc2ccc3ccccc3c2)cc1C	-	-	10.2	-	-	-	29.5	18.2
COc1cc(NC(=O)C2CCCN(S(=O)(=O)c3ccccc3)C2)cc(OC)c1 (stereo not given)	-	.	-	.	-	-	.	.
Cc1ccc(C(=O)N/N=C/c2cccnc2)cc1Cl	-	-	-	-	-	-	.	.
COc1cc(C(=O)Nc2ccc(S(=O)(=O)Nc3onc(C)c3C)cc2)cc(OC)c1OC	-	-	-	-	-	-	.	.
CC(C)C(C(=O)NCc1ccco1)N(C(=O)CNS(=O)(=O)c1ccccc1)C1CCCC1 (stereo not given)	-	-	10	-	-	-	-	-
N#Cc1cnc(NCc2ccc(Cl)cc2Cl)nc1	-	-	-	-	-	-	.	.
O=C(C(=O)N(Cc1ccccc1)Cc1ccccc1)c1c(-c2ccccc2)[nH]c2ccccc12	-	-	10.9	-	22.0	-	41.9	22.4
CSc1ccc(C(=O)C2CCCN(C(=O)CCc3c(C)nn(C)c3C)C2)cc1 (stereo not given)	-	-	-	-	-	-	.	.
Cc1ccc(NC(=S)NC(=O)c2c(-c3ccccc3Cl)noc2C)cc1	-	-	10.0	-	-	-	26	14
COc1ccc(NC(=O)O/N=C/c2ccc(Br)cc2)cc1	-	-	10	-	-	-	-	-
CC1=C(C(=O)N2CCOCC2)CC(CC(=O)NCc2cccc3ccccc23)C(=O)N1Cc1ccc(C(C)(C)C)cc1 (stereo not given)	-	.	9.0	-	-	-	-	-
CCOc1ccccc1NS(=O)(=O)c1ccc(-c2cnc(C3CC3)o2)cc1	-	-	9.9	-	-	-	-	-
O=C(OC1CCCCC1)c1ccc(NC(=O)c2ccco2)cc1	-	-	12	-	-	-	21	12
COc1ccc(C[C@H]2CN3C(=NC[C@@H]3C)N2CCNC(=O)CCC2CCCCC2)cc1	-	-	10.9	-	-	-	-	-
CC1(Cc2cc(Cl)ccc2C(F)(F)F)C(=O)Nc2cc(-c3ccccc3Cl)ccc21 (stereo not given)	-	.	-	-	-	-	.	.
Cc1oc2cc(O)ccc2c(=O)c1Oc1ccccc1Br	-	-	-	-	-	-	.	.
N#CCSc1ccccc1NC(=O)COC(=O)CCNC(=O)c1ccc([N+](=O)[O-])cc1	-	-	-	-	-	-	.	.
CCn1c(-c2ccccc2Cl)nn(CC(=O)Nc2cc(Cl)ccc2Cl)c1=S	-	-	11.5	-	-	-	-	-
Cc1ccc(CN(CC(=O)N/N=C/c2ccccc2[N+](=O)[O-])S(=O)(=O)c2ccc(C)cc2)cc1	-	.	9.1	-	-	-	33.0	14.2
CCOC(=O)C1=C(C(=O)OCC)C2N(Cc3ccc(C#N)cc3)c3ccccc3[C@@]23C[C@@H](C(=O)OC)N(S(=O)(=O)c2ccc(OC)cc2)C3=N1 (stereo not given in full)	-	.	12	.	-	-	-	12
O=C(COc1cccc(Cl)c1)NNC(=S)Nc1ccccc1	-	.	9.8	-	-	-	-	9.7
COc1cc(Cl)c(C)cc1NC(=O)c1ccc2c(SCC(=O)O)c3c(nc2c1)CCCC3	-	-	-	-	-	-	.	.
O=C(CC1CCC1)Nc1cccc2c([N+](=O)[O-])cccc12	-	-	-	-	-	-	.	.
SMILES	rCAG RNA binder	DSG3 Ab inh	ADAM17 inh	MPTP inh	ADAM10 inh	KLK7 zymogen act	ADAM10 counter	ADAM17 confirm
COc1cccc(CNC(=O)COC(=O)C2CCN(c3ccc(C(F)(F)F)cn3)CC2)c1	-	.	-	-	-	-	.	.
O=C(C(=Cc1ccccc1)c1ccccc1)c1ccccc1	-	.	-	-	-	-	.	.
O=C(COC(=O)c1ccccc1Cc1ccccc1)Nc1ccc(SC(F)F)cc1	-	-	9.6	-	-	-	20	14
CC1(C(=O)OCC(=O)NC(=O)c2ccccc2)CC1(Cl)Cl (stereo not given)	-	-	-	-	-	-	.	.
COc1cccc(NC(=O)Cn2c3ccccc3c3nc4n(c(=O)c32)CCCS4)c1	-	-	-	-	-	-	.	.
CCCc1ccc(Oc2c(-c3ccc(O)c(C)c3O)n[nH]c2C)cc1	-	-	9.0	-	-	-	-	-
CC(OC(=O)c1cc(S(=O)(=O)Nc2ccc(F)cc2)ccc1Cl)C(=O)Nc1ccc2c(c1)OCCO2 (stereo not given)	-	.	9.8	-	-	-	-	-
COc1ccc(C(=O)Nc2ccc(S(=O)(=O)N3CCc4ccccc43)cc2)cc1	-	-	9.2	-	-	-	21.5	14.8
C=CCC[C@@H](Cc1ccc(F)cc1)C(=O)OC[C@@H](Cc1c[nH]c2ccccc12)NC(=O)[C@@H](CC=C)CC(=O)N(CCO)Cc1ccccc1	-	-	9.5	-	-	-	37	21
Cc1ccc(S(=O)(=O)N2C[C@H]3C(=O)C[C@@H](c4cccc(C)c4)N(S(=O)(=O)c4ccc(C)cc4)[C@H]3C[C@H]2c2ccccc2)cc1	-	.	8.9	-	-	-	-	-
O=C(C(=O)N1CCC(CNS(=O)(=O)c2ccc(F)cc2)CC1)c1cccs1	-	.	-	.	-	-	.	.
COc1ccc(C)cc1S(=O)(=O)N(C)CC(=O)Nc1ccc2c(c1)OCO2	-	-	10	-	-	-	-	-
CCc1ccc(CN(C)C(=O)c2cc(COc3cc(C)c(Cl)c(C)c3)on2)nc1	-	-	-	-	-	-	.	.
COc1ccc(-c2coc3cc(OC)ccc3c2=O)cc1	-	.	-	-	-	-	.	.
CC(C)(C)S(=O)(=O)N1C[C@@H]2CC(=O)C=C2[C@H]1CCO	-	.	-	.	-	-	.	.
Cc1ccc(C(=O)N2CCN(c3ccc(C(F)(F)F)cn3)CC2)cc1	-	-	-	-	-	-	.	.
COc1ccc(C2(C)NC(=O)N(CC(=O)Nc3ccc4c(c3)OCO4)C2=O)cc1OC (stereo not given)	-	-	11	-	-	-	-	9.0
Oc1ccc(C[C@H]2CNCCN2CCc2cc(C(F)(F)F)cc(C(F)(F)F)c2)cc1	-	-	-	-	-	-	.	.
COc1cccc(-c2cnc(C(O)c3ccc(SC)cc3)[nH]2)c1 (stereo not given)	-	.	-	-	-	-	.	.

Compound activity as filed in PubChem.
